Records with an inconclusive call do not appear. Active and inactive are the calls of the source. Calls follow the shape of the dose curve; as a rule, active = well fitted cell-killing curve with a large enough effect; inconclusive = small, poorly fitted or top-dose-only effect, or effect the other way; inactive = flat fitted curve, though single readings scatter.
% is scaled to controls: 0 for no effect and ±100 for the full control effect; potency is read from the fitted curve at half-maximal effect.

For the experiment, the system named is Tov-21-G. As to the kind of experiment: Primary qHTS to identify gynecologic anti-cancer compounds using libraries of approved drugs and bioactive compounds (AID 1345084). Also: nearly all actives have a fitted effect of over 55% in size. As to conditions: Gynecologic cancer cell panel viability, ATPlite luminescence, 48 h; series mostly up to 57.5 µM; activity change, negative = cytotoxicity: at the top concentration. The gist of the method:
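Cells, 1,000 per well, were allowed to settle for 16 h at 37 C before compound addition. Five concentrations were tested for 48 h, and viability was read by ATPlite luminescence after 15 min at room temperature.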
For the compound `CN[C@@H]1[C@@H](O)[C@@H](O[C@@H]2[C@@H](O)[C@H](O[C@H]3O[C@@H]([C@@H](C)NC)CC[C@H]3N)[C@@H](N)C[C@H]2N)OC[C@]1(C)O`, the “activity change, negative = cytotoxicity” value was -0.541% (inactive).
For `C[N+]1(C)[C@@H]2CC[C@H]1CC(OC(=O)C(O)c1ccccc1)C2` (stereo partly specified), the “activity change, negative = cytotoxicity” value is 3.36% (inactive).
Turning to `CCNC(=O)[C@@H]1CCCN1C(=O)[C@H](CCCN=C(N)N)NC(=O)[C@H](CC(C)C)NC(=O)[C@@H](CC(C)C)NC(=O)[C@H](Cc1ccc(O)cc1)NC(=O)[C@H](CO)NC(=O)[C@H](Cc1c[nH]c2ccccc12)NC(=O)[C@H](Cc1cnc[nH]1)NC(=O)[C@@H]1CCC(=O)N1`, the “activity change, negative = cytotoxicity” value was -1.44% [at 25.3 µM] (inactive).
Take `CC(CCC1(O)OC2CC3C4CC=C5CC(O[C@@H]6O[C@H](CO)[C@@H](O[C@@H]7O[C@H](CO)[C@@H](O)[C@H](O)[C@H]7O)[C@H](O)[C@H]6O[C@@H]6O[C@@H](C)[C@H](O)[C@@H](O)[C@H]6O)CCC5(C)C4CCC3(C)C2C1C)CO[C@@H]1O[C@H](CO)[C@@H](O)[C@H](O)[C@H]1O` (stereo partly specified): the activity change, negative = cytotoxicity is -1.21% [at 11.6 µM] (inactive).
Same read-out and setting: for `CN([C@H]1c2cc(OCCCC(F)(F)F)ccc2OC(C)(C)[C@@H]1O)S(C)(=O)=O` the value was 3.56% (inactive).
`CC1(CO)CCCC2(C)C1C(OC(=O)c1ccccc1)C=C1C(=O)OCC12O` (stereo unspecified): the Potency is 11.2 µM (active).
For `Cn1c(NC[C@@H](N)Cc2ccccc2)nc(-c2ccncc2)c(-c2ccc3ccccc3c2)c1=O`, the “activity change, negative = cytotoxicity” value is 1.71% (inactive).
For `CCCCC(=O)N(Cc1ccc(-c2ccccc2-c2nn[nH]n2)cc1)C(C(=O)O)C(C)C` (stereo unspecified), the “activity change, negative = cytotoxicity” value was -1.81% (inactive).
Same read-out and setting: for `Nc1nc(NCC2CCC(CNS(=O)(=O)c3cccc4ccccc34)CC2)nc2ccccc12` (stereo unspecified) the value was 4.25% (inactive); for `COc1ccc(NS(=O)(=O)c2sc3ccc(Cl)cc3c2C)cc1N1CCNCC1`, 0.846% (inactive); for `CCCCc1nc(Cl)c(CO)n1Cc1ccc(-c2ccccc2-c2nnn[nH]2)cc1`, 11.7% (inactive).
Turning to `CCC(=O)c1cc(-c2ccc(Cl)cc2)n(-c2ccc(S(N)(=O)=O)cc2)c1C`, the “activity change, negative = cytotoxicity” value was 12.3% (inactive).
As to `Cc1nnsc1C(=O)Nc1ccc(-n2nc(C(F)(F)F)cc2C(F)(F)F)cc1`, the “activity change, negative = cytotoxicity” value was 5.78% (inactive).
`Cc1cc(C)c(NC(=O)N(Cc2ccc3c(c2)Cc2ccccc2-3)C2CCCCCC2)c(C)c1`: the “activity change, negative = cytotoxicity” value was 2.39% (inactive).
As to `Fc1ccccc1CNCc1ccc(-c2ccnc3[nH]ccc23)cc1`, the “activity change, negative = cytotoxicity” value was -1.53% (inactive).
On the same count and under the same terms, with `CN(Cc1ccc(C(=O)O)cc1)c1ccc(OCc2c(-c3c(Cl)cccc3Cl)noc2C2CC2)nc1C(F)(F)F` the figure was -12.9% (inactive); with `Cc1nc(C)c2c(n1)N(Cc1ccc(-c3ccccc3-c3nn[nH]n3)cc1)C(=O)CC2`, -0.429% (inactive); with `N#C[C@@H]1C[C@@H]2C[C@@H]2N1C(=O)[C@@H](N)C12CC3CC(CC(O)(C3)C1)C2`, -0.565% (inactive).
For `CS(=O)(=O)c1ccc(-c2cn3ccccc3n2)cc1`, the Potency is 8.91 µM (active).
In the case of `CCCCOc1ccc(-c2cncc(C(=O)NCc3cccnc3N3CCOCC3)c2)cc1Cl`, the “activity change, negative = cytotoxicity” value was -0.592% (inactive).
On to `CC[C@H]1OC(=O)[C@H](C)[C@@H](O[C@H]2C[C@@](C)(OC)[C@@H](O)[C@H](C)O2)[C@H](C)[C@@H](O[C@@H]2O[C@H](C)C[C@H](N(C)C)[C@H]2O)[C@](C)(O)C[C@@H](C)/C(=N/OCOCCOC)[C@H](C)[C@@H](O)[C@]1(C)O`, for which the “activity change, negative = cytotoxicity” value was 6.46% (inactive).
Same read-out and setting: with `C[C@@H](O[C@H]1OCCN(Cc2n[nH]nc2CN(C)C)[C@H]1c1ccc(F)cc1)c1cc(C(F)(F)F)cc(C(F)(F)F)c1` the figure was -1.38% (inactive); with `Cc1cc(CN)cc(C)c1NC(=O)c1ccc(-c2cc(Cl)ccc2Cl)o1`, -0.475% (inactive); with `CCCCc1nc(C)c(CC(=S)N(C)C)c(=O)n1Cc1ccc(-c2ccccc2-c2nn[nH]n2)cc1`, 1.87% (inactive).
`CC(=O)N1CCN([C@H]2CCN(C(=O)N(C)[C@H](C)c3cc(C(F)(F)F)cc(C(F)(F)F)c3)[C@@H](c3ccc(F)cc3C)C2)CC1`: the “activity change, negative = cytotoxicity” value was -0.358% (inactive).
The same measure, in the same setting: with `CC1(C)SC2C(NC(=O)[C@H](C(=O)O)c3ccsc3)C(=O)N2C1C(=O)O` (stereo partly specified) the figure was 6.43% (inactive); with `Cc1cc(C)c(-c2csc(NC(=O)c3ccccc3)n2)c(C)c1`, 0.568% (inactive).
As for `COc1c(N2CC3CCCNC3C2)c(F)cc2c(=O)c(C(=O)O)cn(C3CC3)c12` (stereo unspecified), the “activity change, negative = cytotoxicity” value is 5.54% (inactive).
Turning to `CO[C@@H]1[C@@H](O[C@H]2O[C@@H](C)[C@H](O[C@@H]3C[C@](C)(O)[C@H](O)[C@@H](C)O3)[C@@H](N(C)C)[C@@H]2O)[C@@H](CC=O)C[C@@H](C)[C@@H](O[C@H]2CC[C@H](N(C)C)[C@H](C)O2)/C=C/C=C/C[C@@H](C)OC(=O)C[C@H]1O`, the “activity change, negative = cytotoxicity” value is -0.958% (inactive).
On to `COCCNCc1ccc(-c2cc3nccc(Oc4ccc(NC(=S)NC(=O)Cc5ccc(F)cc5)cc4F)c3s2)nc1`, for which the “activity change, negative = cytotoxicity” value was -20% (inactive).
Regarding `Cc1ccn(-c2cc(Cl)ccc2[C@@H](Oc2cc(-c3ccc(C[C@H](N)C(=O)O)cc3)nc(N)n2)C(F)(F)F)n1`, the “activity change, negative = cytotoxicity” value is 5.4% (inactive).

The values above are taken from PubChem BioAssay (NCATS).
